The whole screen tested about 310,000 compounds, of which about 14,000 (4.5%) showed an effect of 50% or more. Effects have a minus sign here. The full list was thinned out, with strong results kept by preference.
Target: human ether-à-go-go-related gene (hERG) potassium channel (human, UniProt Q12809)
Experiment: primary screen, population patch clamp on CHO cells stably expressing hERG; higher = less effect of the substance
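Note: peak tail current of the secondary pulse compared with the same well before compound.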

Sequence of human ether-à-go-go-related gene (hERG) potassium channel (Q12809 whole entry, looked up): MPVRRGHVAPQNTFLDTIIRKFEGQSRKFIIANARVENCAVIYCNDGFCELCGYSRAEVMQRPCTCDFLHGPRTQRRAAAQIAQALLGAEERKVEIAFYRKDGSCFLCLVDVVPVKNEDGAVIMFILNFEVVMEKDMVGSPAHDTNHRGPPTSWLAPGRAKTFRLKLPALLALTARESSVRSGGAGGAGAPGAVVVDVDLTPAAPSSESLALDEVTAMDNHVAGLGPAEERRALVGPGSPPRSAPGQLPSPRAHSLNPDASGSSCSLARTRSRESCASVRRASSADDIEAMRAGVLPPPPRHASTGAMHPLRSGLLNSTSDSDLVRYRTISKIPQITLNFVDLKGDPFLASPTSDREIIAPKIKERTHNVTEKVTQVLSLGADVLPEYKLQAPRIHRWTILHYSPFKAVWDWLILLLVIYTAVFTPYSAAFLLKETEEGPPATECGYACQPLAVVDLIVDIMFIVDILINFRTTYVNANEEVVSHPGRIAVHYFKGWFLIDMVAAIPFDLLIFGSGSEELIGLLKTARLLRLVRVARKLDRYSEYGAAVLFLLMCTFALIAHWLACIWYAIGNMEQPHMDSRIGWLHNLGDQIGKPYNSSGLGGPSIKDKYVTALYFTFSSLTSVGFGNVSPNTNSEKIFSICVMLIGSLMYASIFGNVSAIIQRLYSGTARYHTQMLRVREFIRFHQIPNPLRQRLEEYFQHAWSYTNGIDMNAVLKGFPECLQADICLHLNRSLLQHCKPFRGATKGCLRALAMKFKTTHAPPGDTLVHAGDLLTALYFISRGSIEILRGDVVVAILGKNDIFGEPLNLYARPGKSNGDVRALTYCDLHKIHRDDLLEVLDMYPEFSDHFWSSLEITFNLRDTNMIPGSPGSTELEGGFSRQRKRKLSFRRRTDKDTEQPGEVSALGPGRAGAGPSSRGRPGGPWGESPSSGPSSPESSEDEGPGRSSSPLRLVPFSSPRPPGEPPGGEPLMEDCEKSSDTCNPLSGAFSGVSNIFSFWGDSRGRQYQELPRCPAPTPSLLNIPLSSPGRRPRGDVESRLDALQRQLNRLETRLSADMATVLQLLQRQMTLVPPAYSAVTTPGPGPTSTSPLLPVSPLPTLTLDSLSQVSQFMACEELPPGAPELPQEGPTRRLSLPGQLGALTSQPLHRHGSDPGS

SMILES	hERG current change (%, negative = inhibition) at 10uM
COC(=O)COc1ccc2cccc(-n3cnnn3)c2c1	12.5%
Cc1nc2sc3c(c2c2nnc(SCC(=O)NCc4ccco4)n12)CCCC3	-28.2%
CCc1cccc(NS(=O)(=O)c2c(C)[nH]c(=O)[nH]c2=O)c1	20.8%
COc1ccc(C2/C(=C(/O)c3ccccc3)C(=O)C(=O)N2CCO)cc1 (stereo not shown)	-21.1%
O=C(CSc1nnc(-c2ccco2)n1-c1ccccc1)NCc1ccco1	-67.8%
CC1CCCCC1NC(=O)CCNS(=O)(=O)c1ccc2c(c1)CCC(=O)N2 (stereo not shown)	6.25%
CCc1ccc(OCC(=O)N(CC)CC)cc1	-55%
COc1cccc(NC(=O)NCc2ccc(F)cc2)c1	-5.73%
O=C(NCCCn1ccnc1)C1CCCN(S(=O)(=O)c2cc(Cl)ccc2Cl)C1 (stereo not shown)	-60.3%
COc1ccccc1CCNC(=O)NC1CCCCC1	-12.1%
O=C(NCCc1cccs1)C1CCC(=O)N(CCc2cccc(F)c2)C1 (stereo not shown)	-26.1%
O=C(c1ccco1)N1CCN(c2ccc(F)cc2)CC1	-0.235%
O=C(c1cc(C2CC2)on1)N1CCN(c2ccccc2)CC1	-14.1%
Cc1cc(N2CCOCC2)n2cc(-c3ccc(F)cc3)nc2n1	-69%
COc1ccc(Nc2nc(Nc3ccc(OC)cc3OC)nc(N3CCN(C)CC3)n2)c(OC)c1	-22.6%
O=C(COc1ccccc1)Nc1cc(S(=O)(=O)N2CCOCC2)ccc1N1CCCC1	-8.47%
CSc1ccc(CNCC(O)c2ccccc2)cc1.Cl (stereo not shown)	-55%
CCOC(=O)c1ccc(NC(=O)c2ccnn2C)cc1	4.61%
CCOC(=O)c1sc2nc(C)nc(N3CCN(c4ncccn4)CC3)c2c1C	1.82%
Cc1sc(NC(=O)c2ccco2)c(C(c2cccnc2)N2CCN(c3ccc(F)cc3)CC2)c1C (stereo not shown)	1.92%
CN(c1ccc(OCC(=O)N2CCN(c3ccc(F)cc3)CC2)cc1)S(=O)(=O)c1cccs1	-58.7%
Cc1cccc(C)c1-n1c(SCC(=O)N2CC(=O)Nc3ccccc32)nc2ccccc2c1=O	-0.373%

SMILES	hERG current change (%, negative = inhibition) at 10uM
CCC(C)N1C(=O)CCC1C(=O)N1CCN(c2ccc(F)cc2)CC1 (stereo not shown)	-28.3%
COc1ccccc1N/C=C/c1onc(C)c1[N+](=O)[O-]	1.63%
CCCn1ncc(CN2CCC(C(=O)Nc3cccc(-c4cccc(F)c4)c3)CC2)c1C	-71.7%
Cc1ccsc1C(=O)NNC(=O)c1csc(N2CCOCC2)n1	12.7%
COc1ccccc1OCC(=O)N(Cc1nc(-c2ccccc2)no1)C(C)C	-12%
O=C(CCCSc1nc2ccccc2[nH]1)N1CCN(c2ccc([N+](=O)[O-])cc2)CC1	-79.9%
CCOC(=O)N1CCC(NC(=O)CCC(=O)c2ccccc2)CC1	10.8%
COc1ccc(S(=O)(=O)N2CCOCC2)cc1NC(=O)COc1ccccc1	-40.5%
CC(C)(CO)C(O)C(=O)NCCCO (stereo not shown)	11.5%
COc1ccc(C(c2nnnn2Cc2ccc(F)cc2)N2CCN(c3ccccc3)CC2)cc1 (stereo not shown)	-4.37%
OC(CN1CCCCC1)Cn1c2ccccc2c2cc(Br)ccc21 (stereo not shown)	-33.1%
COc1ccc(N2C(=O)CCC(C(=O)N3CCN(c4ccccn4)CC3)C2c2ccc(F)cc2)cc1 (stereo not shown)	-48.2%
O=C(Nc1ccc2c(c1)OCO2)N1CCN(c2cccc(C(F)(F)F)c2)CC1	-1.15%
Cc1cccc(OCCNc2cc(N3CCOCC3)ccc2[N+](=O)[O-])c1	-12.8%
COc1ccc(N(C(C)C(=O)N/N=C/c2ccc(OC(C)C)cc2)S(C)(=O)=O)cc1 (stereo not shown)	-52.4%
COCCNC(=O)CN(C(=O)CCC(=O)Nc1ccccn1)c1ccc(C)c(C)c1	16%
O=C(c1cc2ccccc2o1)N1CCN(c2cccc(Cl)c2)CC1	-16.3%
Nc1ccccc1-c1nnc2n1CCCCC2	25.8%
CCCCC(=O)NC1(C(F)(F)F)NC(=O)N(C)C1=O (stereo not shown)	11.3%
CCNC(=O)N1CCCC(C(=O)c2ccc(C(F)(F)F)cc2)C1 (stereo not shown)	-23.4%
NC(=O)c1cc(S(=O)(=O)Nc2cccc(Cl)c2)cs1	-61.2%
CCN(CC)P(=O)(Nc1ccc([N+](=O)[O-])cc1)c1c(C)nn(CCC#N)c1NC(=O)c1ccc(Cl)cc1 (stereo not shown)	-56.9%

SMILES	hERG current change (%, negative = inhibition) at 10uM
CN(C)CCCN(C(=O)COc1ccc(Cl)cc1)c1nc2cc3c(cc2s1)OCO3.Cl	-59.7%
O=C(CCS(=O)(=O)c1ccc(F)cc1)Nc1nc(-c2ccccn2)cs1	-12.6%
COc1ccc(C2c3ccc(O)cc3Oc3ncn4nc(-c5ccccn5)nc4c32)cc1OC (stereo not shown)	-71.3%
Fc1cccc(Nc2ncnc3c2cnn3-c2ccccc2)c1	12.1%
CC(=O)Nc1ccc(S(=O)(=O)N(C)Cc2ccccc2)cc1	-12.7%
OC(COc1ccc(F)cc1Cl)CN1CCc2ccccc2C1 (stereo not shown)	-41.7%
O=C(c1cc(=O)c2ccccc2o1)N1CCN(c2ccccc2)CC1	1.71%
CCC(CC)C(=O)N1CC(=O)Nc2ccc(F)cc2C1c1ccc(F)cc1 (stereo not shown)	-27.8%
COc1ccc(C)cc1NS(=O)(=O)c1ccc2c(c1)CCN2C(C)=O	-17.2%
CC(=O)c1ccc(NC(=O)CS(=O)(=O)c2cn(CC(=O)N3CCOCC3)c3ccccc23)cc1	-58.6%
CCOC(=O)N1CCN(Cc2nc3cc([N+](=O)[O-])ccc3n2CC)CC1	-51.9%
O=C(NCCN1C(=O)S/C(=C/c2ccccc2)C1=O)C1CCCN1C(=O)c1cccs1 (stereo not shown)	-26.9%
COc1cccc(C(=O)N2CCN(C3CCC(c4ccccc4)CC3)CC2)c1OC.O=C(O)C(=O)O (stereo not shown)	-10.1%
CCN(CC)CCNC(=O)c1c(O)c2ccccc2n(Cc2ccccc2)c1=O.Cl	-63%
COc1cccc(N/C(SCc2cccc([N+](=O)[O-])c2)=C(/C#N)C(N)=O)c1	-19.9%
O=c1[nH]c2ccc(S(=O)(=O)N3CCN(C4CCCCC4)CC3)cc2[nH]c1=O	0.776%
O=C(NCCc1ccccc1)C1CCC(=O)N(CCCN2CCCC2=O)C1 (stereo not shown)	5.82%
CC(C)S(=O)(=O)C1=NSC2=NC(=O)/C(=C\c3ccc(OC(=O)c4ccco4)cc3)C(=N)N21	12.8%
COc1ccc(CN2CCN(Cc3ccco3)CC2)cc1OC.O=C(O)C(=O)O	1.22%
COCCn1c(C)cc(C(=O)CSc2ccc3ccccc3n2)c1C	-0.727%
CC(C)C(=O)Nc1cccc(NC(=O)c2cccc(Br)c2)c1	-52.1%
COc1cccc(OC)c1OCCCCN1CCCCC1.O=C(O)C(=O)O	-2.55%

SMILES	hERG current change (%, negative = inhibition) at 10uM
Cc1ccc(NC(=O)c2cc(NC(=O)c3ccco3)ccc2N2CCCCC2)cc1	13%
Cc1ccc(S(=O)(=O)Nc2ccccc2C(=O)N2CCN(C)CC2)cc1	-3.2%
CCN1C(=O)C(CC(=O)Nc2ccc(OC)cc2)N(CCc2ccc(OC)cc2)C1=S (stereo not shown)	-1.17%
Cc1ccc(-c2cnc(NCc3cc4c(cc3[N+](=O)[O-])OCO4)n2C)cc1C	-48.6%
COc1ccc(NC(=O)CN(C)C(=O)c2ccc(=O)[nH]c2)cc1	21.7%
CC(=O)Nc1ccc(C(=O)NCCc2ccccc2)cc1	12.9%
CCC(CC)C(=O)Nc1cccc(C(=O)Nc2ccc(S(N)(=O)=O)cc2)c1	10.8%
COCCCNCC(O)COc1ccccc1F (stereo not shown)	5.58%
Cc1ccnc(SCC(=O)c2ccc(Br)s2)n1	3.59%
CC(C)c1ccc(NC(=O)C2CSC3(C)CCC(=O)N23)cc1 (stereo not shown)	2.4%
O=C(NCc1cccnc1)c1sc2ccccc2c1Cl	-28.9%
CCOC(=O)Cc1cc(C)[nH]c1C(=O)OCC	-5.81%
Cc1cccc(N2CCN(S(=O)(=O)c3ccc4c(c3)NC(=O)C(C)S4)CC2)c1C (stereo not shown)	-2.54%
CCCCCCn1c(SCC(C)C)nc2c1c(=O)[nH]c(=O)n2C	10.3%
CC1=C(C(=O)Nc2ccccn2)C(c2ccc(F)cc2)n2ncnc2N1 (stereo not shown)	-13.1%
O=C(c1ccco1)N1CCN(c2cc(C(F)(F)F)nc3ncnn23)CC1	-16.7%
Cc1ccccc1-n1nnnc1SCC(=O)Nc1ccc(N2CCN(C)CC2)cc1	-35.8%
CC(C)CNC(=O)C(=O)NC1CCCC1	11.7%
OCC1(Cc2ccc(F)cc2)CCCN(CCCC(F)(F)F)C1 (stereo not shown)	-22.3%
CCN(CC(=O)Nc1ccccc1-c1ccccc1)Cc1nc2ccccc2c(=O)[nH]1	-23.4%
O=C(NCc1ccc(Cl)cc1)C1CCN(S(=O)(=O)c2cc([N+](=O)[O-])ccc2Cl)CC1	-59%
COc1cc(OC)cc(C(=O)NC(C)c2cnn(-c3ccccc3C)c2C)c1 (stereo not shown)	-1.48%

From PMC4336329 (PLoS ONE, 2015)
